# Only some compounds are listed: those with a hit (about 19% of all), similar ones and a draw of the others.
# IL1B secr inh = blocks inflammasome-driven IL-1 beta release. THP-1 LPS/ATP IL-1B secretion, AlphaLISA, 16 h; stronger effect = lower value. activity change, % at 57.5 µM. hit rate 4.7% among 360,000. AID 743279; in the data active = activity change below about -50%; inconclusive = mostly about -30% to -49%
#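 Secreted IL-1B measured by AlphaLISA bead assay after 16 h compound exposure of THP-1 cells; compounds (final up to 57.5 uM) added 1 h before LPS (250 ng/mL) and ATP (1.25 mM) stimulation; lower signal means less secretion.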
# ELG1 repair inh = blocks ELG1-dependent DNA repair in HEK293T cells. HEK293T ELG1-luciferase reporter, luminescence, 16 h; DNA damage induced by 5-fluorouridine. Potency, µM (titrated, usually from 46.1 µM), for inactives: at the top dose activity change, negative = inhibition, actives largely listed as inhibitors. hit rate 2.3% among 330,000. AID 504467; note: potency is the fitted concentration of half-maximal effect; nearly all actives have a fitted effect of over 55% in size
#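 Luminescence from the luciferase reporter, measured 30 min after ONE-Glo reagent at room temperature, was the read-out. Beforehand, 2,000 cells per well were exposed for 16 hr at 37 °C to 5-fluorouridine together with compound or vehicle.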
# TDP1 cell noCPT = qHTS for Inhibitors of human tyrosyl-DNA phosphodiesterase 1 (TDP1): qHTS in cells in absence of CPT; DT40 Tdp1-/- hTDP1 cells, no CPT, ATP luminescence, 48 h; Potency, µM (series often up to 46.2 µM), inactives show at the top dose activity change, negative = growth inhibition, actives largely listed as inhibitors; hit rate 15% among 420,000; AID 686978, 2013; note: potency is the fitted concentration of half-maximal effect; nearly all actives have a fitted effect of over 55% in size
#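 A cellular qHTS used chicken DT40 cells lacking endogenous Tdp1 but carrying stably transfected human TDP1. Compounds were applied without camptothecin, and cell growth kinetics were judged by ATP-dependent luminescence after ≥48 hr.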
# HT1080-NT tox = kills 2HG-producing HT-1080-NT fibrosarcoma cells; hit rate 1.6% among 360,000; Potency, µM (doses to about 46.1 µM), for the others: top-dose activity, negative = less viability, actives largely listed as cytotoxic; HT-1080-NT fibrosarcoma viability, CellTiter-Glo ATP luminescence, 48 h;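 note: NT is the 2HG producing partner of a matched IDH1 knockdown line; potency is the fitted concentration of half-maximal effect; 0% = DMSO-treated cells and -100% = media-only wells without cells; nearly all actives have a fitted effect of over 55% in size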
#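 Viability of the 2HG-overproducing fibrosarcoma line after 48 hours of compound exposure at 37 degrees C was determined by luminescence with CellTiter-Glo, and concentration-effect curves were then fitted and categorized.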
# DT40 TDP1 CPT = growth inhibition of DT40 Tdp1-/-;hTDP1 cells with camptothecin (screen for TDP1 inhibitors); chicken DT40 Tdp1-/-;hTDP1 cells + 20 nM CPT, ATP luminescence, 48 h; hit rate 12% among 420,000; Potency, µM (top dose mostly 46.2 µM), inactives show top-dose activity change, negative = growth inhibition, hits mostly inhibitors; note: potency is the fitted concentration of half-maximal effect; nearly all actives have a fitted effect of over 55% in size
#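 Cell growth measured by CellTiter-Glo luminescence after a minimum 48 h, 37 C compound exposure with 20 nM CPT in Tdp1-knockout DT40 cells stably expressing hTDP1, seeded 400/well; qHTS titration format.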
# HT1080 IDH1KD tx = toxicity to HT-1080 IDH1 knockdown cells (counter line) | HT-1080 IDH1 knockdown viability, ATP luminescence, 48 h | AID 686971 | Potency, µM (series often up to 46.1 µM), without a hit: top-dose activity, negative = toxicity, hits mostly cytotoxic | hit rate 2% among 360,000;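 note: potency is the fitted concentration of half-maximal effect; 0% = DMSO wells and -100% = cell-free medium wells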
#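 Knockdown cells (IDH1KD HT-1080) received compounds 2 h after plating at 750 cells/well and were kept 48 h at 37 °C in 5% FBS RPMI. A CellTiter-Glo luminescence read gave % activity for curve fitting.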
# The depositor's hits bear a star; u = inconclusive; x = no result given; [ ] = dose if it differs, or a comment. Unless noted, calls come from the whole dose curve; as a rule, active = well fitted curve in the direction sought with a large enough effect; inconclusive = small, poorly fitted or top-dose-only effect, or another doubt; inactive = no such curve, though single readings can be large; an effect the other way counts as inactive or inconclusive. Unless noted, % is set by controls: 0 for no effect and ±100 for the full control effect.
SMILES,IL1B secr inh,ELG1 repair inh,TDP1 cell noCPT,HT1080-NT tox,DT40 TDP1 CPT,HT1080 IDH1KD tx
O=C(O)c1ccc(S(=O)(=O)N(CCc2ccccc2)Cc2ccc(Cl)cc2)cc1,19,u,-9%,1%,-15%,-7%
O=C(NCCN1CCCCC1)Nc1cccc(F)c1,2,2%,-1%,12%,29%,7%
Cc1ccc2c(c1)-n1c(nc3cc(F)ccc3c1=O)C(Cc1ccc(O)cc1)NC2=O (stereo not given),x,12%,x,x,x,x
CN1CCN(CCNC(=O)Nc2ccc(Cl)cc2)CC1,-19,19%,-15%,8%,-11%,-1%
CCCCn1c(SCC(=O)N2CCCc3ccccc32)nc2c1c(=O)n(C)c(=O)n2C,22,-22%,22µM*,5%,18µM*,7%
CCOc1ccc2nc(-c3ccccc3)[nH]c2c1,-3,u,21µM*,8.2µM*,9.2µM*,9.2µM*
CN1CCN(C(=O)/C(=C/c2ccccc2F)NC(=O)c2ccccc2)CC1,-3,0%,-16%,9%,0%,10%
O=C1CCN1C1(C(=O)NC2CCCCC2)CCCC1,-15,-2%,-25%,11%,-4%,16%
N#CN=CN1CC=C(c2ccc(Cl)cc2)CC1,-29,x,-3%,3%,3%,6%
CCc1ccc(NC(=O)N2CC=C(c3c[nH]c4ccccc34)CC2)cc1,x,x,5.2µM*,x,5.8µM*,x
Cc1cc(=O)oc2c(C)c(OCC(=O)N3CCN(C(=O)C4COc5ccccc5O4)CC3)ccc12 (stereo not given),-6,u,16µM*,-4%,u,-4%
Cc1ccc(-c2nc(-c3ccccn3)no2)cc1[N+](=O)[O-],3,u,23µM*,-2%,u,-1%
COc1ccc(CNC(=O)c2ccc(Cn3nc(C)cc3C)o2)cc1,-25,-8%,11%,11%,-21%,4%
CCOc1cc(C(=O)Nc2ccc(C(=O)NCCN(CC)CC)cc2)ccc1OCC(=O)N1CCOCC1,18,14%,-17%,14%,0%,9%
CN(C(=O)COC(=O)c1cc(S(=O)(=O)N2CCOCC2)ccc1F)C1CCS(=O)(=O)C1 (stereo not given),9,24%,9%,-3%,-14%,-4%
CNc1ccc(C=C2C=CC=C2)cc1,x,x,u,x,11µM*,x
CC(=O)c1ccc(OCCCC(=O)N(CCC2=CCCCC2)c2c(N)n(Cc3ccccc3)c(=O)[nH]c2=O)cc1,-4,-29%,-10%,4%,1%,1%
COC(=O)CNc1nc(-c2cccnc2)nc2ccccc12,-3,-11%,-6%,-8%,-27%,-5%
COc1ccc(NC(=O)Cn2c(=O)n(-c3cccc(C)c3)c(=O)c3c2c2cc(C)ccc2n3C)cc1OC,x,x,u,x,-6%,x
Cc1ccc(S(=O)(=O)NC(=O)N[C@@H](C)Cc2ccccc2)cc1,x,x,8%,x,20%,x
COc1ccc(/C=N/NC(=O)COc2ccc3ccccc3c2)c(C(=O)O)c1OC,-11,18%,u,12%,16µM*,9%
CN1CCCN(C(=O)c2cccc3ccccc23)CC1,2,-6%,7%,0%,2%,0%
COc1ccccc1NC(=O)CN1CCN(CC(=O)Nc2ccc(Cl)c(C(F)(F)F)c2)CC1,-80*,18µM*,13µM*,u,15µM*,23µM*
CCOC(=O)c1cc(-c2ccc(F)cc2)n(CCC(=O)NCCc2ccc(C)cc2)c1C,x,x,21µM*,x,u,x
C=C(C)c1cccc(C(C)(C)NC(=O)Nn2cnnc2)c1,14,5%,0.82µM*,2%,-9%,7%[9.24 µM]
NS(=O)(=O)c1ccc(CNC(=O)c2cc(-c3cccs3)nc3ccccc23)cc1,7,u,u,-1%,u,-4%

# From PubChem BioAssay
